Compounds without any hit were thinned out: in the full panel of roughly 83,000, 20% have a hit.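 Compound tested at a single concentration for 48 hours in 96-well plates; a percent growth value below 10 was scored as active.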 Unmarked numbers belong to inactive results. Active and inactive are the calls of the source.

Test systems include T-47D breast; BT-549 breast; MDA-MB-435 melanoma; SW-620 colon; MCF7 breast; HCT-116 colon; HCC-2998 colon; KM12 colon; MDA-MB-468 breast.
Holding throughout (assay): NCI-60 one-dose screen, 48 h (100 = growth as untreated, 0 = no growth, -100 = all killed)
What all share (details): 10 µM unless noted

Take `O=C1N/C(=N\c2nccs2)S/C1=C\c1ccc([N+](=O)[O-])cc1`: the growth is 15.2% in the assay on T-47D breast; 35.5% with BT-549 breast; 22.2% in the assay on MDA-MB-435 melanoma; 20.9% in the assay on SW-620 colon; 9.68% (active) in the assay with MCF7 breast; -1.76% (active) with HCT-116 colon. The growth in the assay on HCC-2998 colon was 22.7%; in the assay on KM12 colon, 14.2%; with MDA-MB-468 breast, -14.6% (active).

For the compound `COc1cccc(/C=C/c2nc3ccccc3c(=O)n2CC(=O)Nc2ccccc2)c1`, the growth is 36.7% with T-47D breast; 43.9% in the assay on BT-549 breast; 70.6% in the assay with MDA-MB-435 melanoma; 51.1% in the assay on SW-620 colon; 41.6% in the assay on MCF7 breast; 35.7% in the assay with HCT-116 colon. Further, the figures for the growth in the assay on HCC-2998 colon, in the assay with KM12 colon and in the assay on MDA-MB-468 breast were 89.8%, 94.2% and 83.4%, respectively.

With `CN(C)c1nc(NCCNS(=O)(=O)c2ccc(C3=Nc4c(N)nc(N)nc4NC(c4ccc(Cl)cc4)C3)cc2)nc(N2CCOCC2)n1` (stereo unspecified), the growth in the assay on T-47D breast is 43%; in the assay with BT-549 breast, 35.4%; in the assay on MDA-MB-435 melanoma, 60.1%; in the assay with SW-620 colon, 82.8%; in the assay on MCF7 breast, 22.4%; in the assay on HCT-116 colon it was 30.9%. In addition, the growth with HCC-2998 colon is 39.3%; in the assay on KM12 colon, 52.9%; with MDA-MB-468 breast, 6.95% (active).

With `COc1ccc(S(=O)(=O)Nc2ccc(-c3ccc4c(c3)NC(=O)/C4=C\c3ccc[nH]3)cc2)cc1OC`, the growth with T-47D breast is -21% (active); in the assay on BT-549 breast, 13.3%; with MDA-MB-435 melanoma, 22%; with SW-620 colon, 16.1%; with MCF7 breast, -39% (active); in the assay with HCT-116 colon, 19%. In addition, the growth is 24.2% in the assay with HCC-2998 colon, 33.6% with KM12 colon and -56.2% (active) in the assay with MDA-MB-468 breast.

On to `O=C1c2cccc3c(N4CCN(c5ccccc5)CC4)ccc(c23)C(=O)N1c1cccc(-c2nn(-c3ccccc3)cc2-c2nc3ccccc3s2)c1`, for which the growth with T-47D breast was 114%; with BT-549 breast, 126%; in the assay with MDA-MB-435 melanoma it was 106%; in the assay with SW-620 colon, 98%; in the assay with MCF7 breast, 81.2%; in the assay on HCT-116 colon, 101%. Further, the growth in the assay with HCC-2998 colon was 115%; with KM12 colon, 104%; with MDA-MB-468 breast, 96.9%.

Take `CCCCNc1ccc2c3c(cccc13)C(=O)N(c1cccc(-c3nn(-c4ccccc4)cc3-c3nc4ccccc4s3)c1)C2=O`: the growth is 101% in the assay with T-47D breast; 117% in the assay on BT-549 breast; 106% in the assay on MDA-MB-435 melanoma; 105% in the assay on SW-620 colon; 109% in the assay on MCF7 breast; 98.9% in the assay with HCT-116 colon. In addition, the growth with HCC-2998 colon was 119%; with KM12 colon, 108%; in the assay on MDA-MB-468 breast, 97.7%.

Take `COc1cc(/C=C/C(=O)c2ccc(S(=O)(=O)NCCNc3nc(N(C)C)nc(N4CCOCC4)n3)cc2)cc(OC)c1OC`: the growth in the assay on T-47D breast is 29.9%; in the assay with BT-549 breast it was -73.3% (active); with MDA-MB-435 melanoma, -56% (active); in the assay on SW-620 colon it was -100% (active); in the assay with MCF7 breast, -96.4% (active); with HCT-116 colon, -100% (active). Further, the growth with HCC-2998 colon, in the assay on KM12 colon and in the assay with MDA-MB-468 breast was -100% (active) each time.

As for `Nc1cc(-c2c[nH]c3ccc(Br)cc23)nc2cc(-c3c[nH]c4ccccc34)nn12`, the growth with T-47D breast was -60.5% (active); with BT-549 breast, -21.4% (active); with MDA-MB-435 melanoma, -75.1% (active); in the assay on SW-620 colon, -83.2% (active); with MCF7 breast it was -66.8% (active); in the assay on HCT-116 colon it was -78% (active). The growth in the assay on HCC-2998 colon is -78.2% (active); with KM12 colon it was -65.4% (active); in the assay on MDA-MB-468 breast, -81.8% (active).

For the compound `O=C(Nc1ccc(S(=O)(=O)N2CCCCC2)cc1)C(Cl)Cl`, the growth is 101% with T-47D breast; 124% in the assay with BT-549 breast; 109% in the assay on MDA-MB-435 melanoma; 109% with SW-620 colon; 101% in the assay on MCF7 breast; 105% in the assay on HCT-116 colon. The growth is 124% in the assay on HCC-2998 colon, 104% with KM12 colon and 118% in the assay with MDA-MB-468 breast.

On to `O=C(c1ccc(O)cc1)C1[C@H](c2ccc(Cl)cc2)[C@@H](c2ccccc2)NC12C(=O)Nc1ccc(Br)cc12` (stereo partly specified), for which the growth in the assay with T-47D breast is 2.46% (active); in the assay on BT-549 breast, -76.6% (active); in the assay with MDA-MB-435 melanoma, -41.1% (active); with SW-620 colon, -58.1% (active); with MCF7 breast, -22.1% (active); in the assay on HCT-116 colon, -75% (active). The growth with HCC-2998 colon was -88.6% (active); with KM12 colon it was -25.4% (active); with MDA-MB-468 breast, -61.1% (active).

With `CC(C)C[C@H](NC(=O)CNC(=O)C[C@H]1O[C@@H]2OC3(C)CC[C@H]4[C@H](C)CC[C@@H]([C@H]1C)[C@@]24O3)B(O)O`, the growth is -30.8% (active) in the assay on T-47D breast; -87% (active) in the assay on BT-549 breast; -71.1% (active) in the assay with MDA-MB-435 melanoma; -0.307% (active) with SW-620 colon; 20.3% with MCF7 breast; -67.2% (active) with HCT-116 colon. The growth with HCC-2998 colon was -94.5% (active); in the assay on KM12 colon, -24.4% (active); in the assay on MDA-MB-468 breast, -58.4% (active).

For `CS(=O)(=O)Nc1cc(-c2ccc3ncnc(N4CCc5cc(F)c(Cl)cc54)c3c2)cnc1Cl`, the growth is -9.78% (active) with T-47D breast; -25.2% (active) with BT-549 breast; 3.42% (active) with MDA-MB-435 melanoma; 32.7% in the assay on SW-620 colon; 8.15% (active) in the assay on MCF7 breast; 23.6% in the assay with HCT-116 colon. For the same compound, the growth was 16.5% in the assay with HCC-2998 colon, 14.2% with KM12 colon and -60.2% (active) with MDA-MB-468 breast.

For the compound `COC(=O)c1cc(C(=O)C(C)(C)C)n2c3ccccc3c3ccccc3c12`, the growth is 47.1% in the assay on T-47D breast; 111% in the assay with BT-549 breast; 105% in the assay on MDA-MB-435 melanoma; 101% with SW-620 colon; 86.2% in the assay with MCF7 breast; 88.4% with HCT-116 colon. In addition, the values for the growth in the assay with HCC-2998 colon, with KM12 colon and in the assay on MDA-MB-468 breast were 124%, 79.5% and 88.3%, respectively.

Take `CCCn1c(NC(=O)c2cccc(C(N)=O)c2)nc2ccc(CN3CCCCC3)cc21`: the growth is 107% with T-47D breast; -48% (active) in the assay on BT-549 breast; 93.1% with MDA-MB-435 melanoma; 109% with SW-620 colon; 75.6% with MCF7 breast; 6.73% (active) in the assay on HCT-116 colon. The growth is 107% in the assay with HCC-2998 colon, 24% with KM12 colon and 109% in the assay on MDA-MB-468 breast.
